The values below come from PubChem BioAssay (NCI).

Some test systems named below: NCI-H23 lung; NCI-H226 lung; NCI-H322M lung; HOP-62 NSCLC; NCI-H460 lung; HOP-92 NSCLC; NCI-H522 lung; A549/ATCC NSCLC; 786-0 renal; COLO 205 colon; DU-145 prostate; K-562 leukemia; MALME-3M melanoma; MDA-MB-231 breast; RXF 393 renal; SF-268 CNS; SF-295 CNS; SF-539 CNS; UACC-257 melanoma; M14 melanoma.
Common to all, as to assay: NCI-60 one-dose screen, 48 h (100 = growth as untreated, 0 = no growth, -100 = all killed)
Holding throughout (details): 10 µM unless noted

The structures appear in SMILES notation. About 83,000 compounds went through this panel and 20% of them were active in at least one assay; those are over-represented in the sample as a whole.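 A percent growth of 40 corresponds to 60% growth inhibition; 0 means no net growth; -100 means all cells died. Active threshold: below 10.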 Unmarked numbers belong to inactive results. The source made the active and inactive calls.

Consider `C=CN(C(=O)N1CCN(c2cc3c(cc2F)c(=O)c(C(=O)O)cn3C2CC2)CC1)c1nc(-c2ccccc2)cs1`, for which the growth was 101% in the test on NCI-H23 lung; 98.1% in the test with NCI-H226 lung; 84.1% in the test with NCI-H322M lung; 98.4% in the test with HOP-62 NSCLC; 104% in the test on NCI-H460 lung; 90.6% with HOP-92 NSCLC. Moreover, the growth with NCI-H522 lung was 81.4%; in the test with A549/ATCC NSCLC, 102%; with 786-0 renal it was 90.1%; in the test on COLO 205 colon, 98.5%; in the test with DU-145 prostate, 107%; with K-562 leukemia it was 94.8%. For the same molecule, the growth is 107% with MALME-3M melanoma; 90.4% in the test on MDA-MB-231 breast; 103% in the test on RXF 393 renal; 99.4% with SF-268 CNS; 95.7% in the test with SF-295 CNS; 96.5% with SF-539 CNS. The growth with UACC-257 melanoma is 100%; with M14 melanoma it was 105%.

For `COc1cc(-c2nccc3[nH]c(-c4cccc5[nH]ccc45)nc23)cc(OC)c1OC`, the growth was 26.8% with NCI-H23 lung; 34% in the test with NCI-H226 lung; 64% in the test on NCI-H322M lung; 12.2% in the test with HOP-62 NSCLC; 7.17% (active) in the test with NCI-H460 lung; -2.13% (active) in the test with HOP-92 NSCLC. Further, the growth with NCI-H522 lung is -15.7% (active); with A549/ATCC NSCLC, 17.3%; with 786-0 renal it was 7.27% (active); in the test with COLO 205 colon it was -62.9% (active); in the test with DU-145 prostate, 22.7%; in the test on K-562 leukemia, 8.35% (active). The growth was 56% in the test with MALME-3M melanoma; 19.7% in the test with MDA-MB-231 breast; 50.8% with RXF 393 renal; 34.2% with SF-268 CNS; 21% with SF-295 CNS; 3.35% (active) in the test with SF-539 CNS. Also, the growth with UACC-257 melanoma was 58.7%; with M14 melanoma it was 20.6%.

For `COC(=O)c1c2c(c[n+]([O-])c1C)C(=O)C=C(NCc1ccccc1)C2=O`, the growth with NCI-H23 lung is -39.1% (active); in the test with NCI-H226 lung, -90.8% (active); with NCI-H322M lung, -100% (active); with HOP-62 NSCLC, -95.3% (active); with NCI-H460 lung, -79.8% (active); in the test on HOP-92 NSCLC, -74.5% (active). Besides, the growth with NCI-H522 lung is -57.9% (active); in the test with A549/ATCC NSCLC it was -64.2% (active); in the test with 786-0 renal, -69% (active); with COLO 205 colon, -73.7% (active); in the test on DU-145 prostate, -94.7% (active); in the test on K-562 leukemia, -29% (active). Also, the growth with MALME-3M melanoma is -100% (active); with MDA-MB-231 breast, -17.7% (active); in the test on RXF 393 renal, -94.1% (active); in the test with SF-268 CNS, -51.6% (active); in the test on SF-295 CNS it was -93.7% (active); with SF-539 CNS, -99% (active). The growth in the test with UACC-257 melanoma and with M14 melanoma was -92.2% (active) each time.

On to `N#Cc1c(-c2ccc(Br)cc2)nc2c(N=Nc3ccc(S(N)(=O)=O)cc3)c(N)nn2c1N`, for which the growth in the test on NCI-H23 lung is 63.7%; in the test with NCI-H226 lung it was 66.2%; with NCI-H322M lung, 74.7%; in the test on HOP-62 NSCLC, 52.2%; in the test on NCI-H460 lung, 37.1%; with HOP-92 NSCLC, 31.5%. In addition, the growth in the test with NCI-H522 lung is 38.6%; in the test with A549/ATCC NSCLC, 68.4%; in the test on 786-0 renal, 69.9%; with COLO 205 colon it was 25.5%; with DU-145 prostate it was 33.2%; in the test on K-562 leukemia it was 36.3%. The growth in the test on MALME-3M melanoma was 57.7%; with MDA-MB-231 breast, 41.2%; in the test on RXF 393 renal, 42.2%; in the test on SF-268 CNS it was 55.9%; with SF-295 CNS it was 61.9%; with SF-539 CNS, 38.6%. For the same molecule, the growth was 82.6% in the test on UACC-257 melanoma and 41.4% in the test with M14 melanoma.

With `Cc1ccc(S(=O)(=O)c2nc(-c3ccccc3)oc2SCC(N)=O)cc1`, the growth is 96.8% in the test with NCI-H23 lung; 98.1% with NCI-H226 lung; 104% in the test on NCI-H322M lung; 98.3% in the test on HOP-62 NSCLC; 104% with NCI-H460 lung; 83.2% in the test with HOP-92 NSCLC. The growth with NCI-H522 lung was 76.3%; in the test with A549/ATCC NSCLC it was 96.7%; in the test with 786-0 renal, 95%; in the test on COLO 205 colon, 111%; in the test on DU-145 prostate, 101%; in the test with K-562 leukemia, 88.2%. Also, the growth was 98.9% in the test with MALME-3M melanoma; 104% in the test with MDA-MB-231 breast; 99% with RXF 393 renal; 90% in the test with SF-268 CNS; 98.9% in the test on SF-295 CNS; 97.2% with SF-539 CNS. The growth was 113% with UACC-257 melanoma and 97.1% with M14 melanoma.

Regarding `Cc1cc(NCCCNc2ccnc3cc(Cl)ccc23)nc(Nc2ccc(C(=O)N3CCCCC3)cc2)n1`, the growth with NCI-H23 lung was 52.5%; in the test with NCI-H226 lung, 108%; in the test with NCI-H322M lung it was 17.8%; in the test on HOP-62 NSCLC it was 73.8%; with NCI-H460 lung, 9.68% (active); in the test on HOP-92 NSCLC, 83.8%. Moreover, the growth with NCI-H522 lung is -11.6% (active); with A549/ATCC NSCLC, 20.5%; with 786-0 renal, -29.5% (active); in the test on COLO 205 colon, -32.1% (active); in the test with DU-145 prostate, 36.6%; in the test on K-562 leukemia, 0.0536% (active). The growth is -90.5% (active) in the test with MALME-3M melanoma; -38.7% (active) in the test on MDA-MB-231 breast; -63.9% (active) with RXF 393 renal; 10.2% with SF-268 CNS; -34% (active) in the test with SF-295 CNS; -75.1% (active) in the test with SF-539 CNS. Moreover, the results for the growth with UACC-257 melanoma and in the test on M14 melanoma were -72.9% (active) and -68.3% (active), respectively.

For `Cc1ccc(-c2nc(SCC(=O)N3CCN(c4cc5c(cc4F)c(=O)c(C(=O)O)cn5C4CC4)CC3)nc(Cl)c2C#N)cc1`, the growth is 100% in the test on NCI-H23 lung; 104% with NCI-H226 lung; 101% with NCI-H322M lung; 90.4% with HOP-62 NSCLC; 103% in the test with NCI-H460 lung; 112% in the test with HOP-92 NSCLC. Moreover, the growth was 93.8% with NCI-H522 lung; 107% in the test on A549/ATCC NSCLC; 97.8% with 786-0 renal; 108% with COLO 205 colon; 106% in the test on DU-145 prostate; 98.2% in the test on K-562 leukemia. Besides, the growth with MALME-3M melanoma was 106%; in the test with MDA-MB-231 breast it was 99.7%; with RXF 393 renal it was 106%; in the test with SF-268 CNS, 93.5%; in the test on SF-295 CNS it was 97.4%; with SF-539 CNS, 100%. In addition, the values for the growth in the test with UACC-257 melanoma and in the test with M14 melanoma were 99.3% and 99%, respectively.

On to `CC(O)CNC(Cc1ccccc1)c1ccc2c(c1)OCO2` (stereo not given), for which the growth in the test on NCI-H23 lung was 98.5%; in the test with NCI-H226 lung, 90%; in the test with NCI-H322M lung, 93.6%; in the test with HOP-62 NSCLC it was 60.9%; with NCI-H460 lung it was 103%; in the test with HOP-92 NSCLC, 67.2%. Moreover, the growth in the test with NCI-H522 lung is 71.9%; in the test on A549/ATCC NSCLC, 84.6%; in the test on 786-0 renal, 83%; in the test with COLO 205 colon it was 71.4%; in the test on DU-145 prostate, 107%; in the test on K-562 leukemia, 90.5%. For the same molecule, the growth was 91% with MALME-3M melanoma; 99.5% in the test on MDA-MB-231 breast; 110% in the test on RXF 393 renal; 95.9% with SF-268 CNS; 88.8% with SF-295 CNS; 87.4% in the test with SF-539 CNS. For the same molecule, the growth with UACC-257 melanoma was 103%; in the test with M14 melanoma, 80.4%.
